# The whole screen tested about 370,000 compounds, of which about 5,400 (1.5%) were called active.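 Rule for the calls: active = activation above the mean of all tested compounds plus 3 SD (cut at about 5.5% in these data); inactive = the rest.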 For the sample, actives were picked, then their nearest neighbours and some compounds at random.
# Tested on: DAF-12 nuclear receptor (Haemonchus contortus)
# Assay: hcDAF-12 driven luciferase reporter activation – cell-based, luminescence, HEK293, lit1-tk-luc reporter, primary screen (AID 652067);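 note: 100% = response to 3 µM Δ7-dafachronic acid high control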
# Conditions: HEK293 hcDAF-12 lit1-tk-luc reporter, at 6.8 µM, stronger effect = higher value, 0% DMSO, 100% Δ7-dafachronic acid
row,SMILES,activation
1,O=C(c1cc(C2CCCCN2S(=O)(=O)c2ccccc2)on1)N1CCOCC1 (configuration not stated),-0.3% (inactive)
2,Cc1nc(N=C(N)N)nc2c(C)cccc12,5.96% (active)
3,COCc1[nH]nc2c1C(c1ccccc1)N(c1ccccc1)C2=O (configuration not stated),-0.15% (inactive)
4,COc1cc(NC(=O)COC(=O)CSc2ccc3ccccc3c2)c(C)cc1[N+](=O)[O-],2.93% (inactive)
5,CC[C@@H](CCC(=O)N(c1ccccc1)c1ccccc1)C1CC1,-2.66% (inactive)
6,COc1ccccc1CCn1cnc(-c2ccccc2)c1C(C)C,0.67% (inactive)
7,COc1cccc(CNC(=O)[C@H]2CCCN2C(=O)[C@H]2CCCN2C(=O)c2cc(F)cc(F)c2)c1,-1.64% (inactive)
8,Cc1ccc(C)c(C(C)NC(=O)C2CCCO2)c1 (configuration not stated),-1.93% (inactive)
9,Cc1ccccc1CS(=O)(=O)Cc1ccc(C(=O)Nc2ccc(Cl)cc2)o1,-6.56% (inactive)
10,O=C(NCc1ccccc1)[C@H]1CCCN1C(=O)[C@@H]1CCCN1C(=O)c1ccc(Cl)cc1Cl,-1.62% (inactive)
11,Cn1c(SCC(=O)c2ccccc2)ncc(C(=O)Nc2ccc(F)cc2)c1=O,0.15% (inactive)
12,O=C(CSc1nnc(-c2c[nH]c3ccccc23)o1)c1ccccc1,-0.49% (inactive)
13,CC(C)CNc1cccc2c1S(=O)(=O)N[C@H](CC(C)C)CO2,-1.3% (inactive)
14,COc1cccc(Nc2nc(N)c([N+](=O)[O-])c(NCc3ccco3)n2)c1,-3.76% (inactive)
15,O=C(COc1cccc(Cl)c1)NCc1ccccc1,6.74% (active)
16,O=C(N[C@H](Cc1ccccc1)C(=O)N1CCCN(Cc2cccs2)CC1)[C@H]1O[C@@H](n2ccc(=O)[nH]c2=O)[C@H](O)[C@@H]1O,-1.83% (inactive)
17,Cc1ccccc1CN1CCCCC(NC(=O)c2cccc(C#N)c2)C1=O (configuration not stated),-2.63% (inactive)
18,CN(C)c1ccnc2sc(C(=O)c3ccccc3)c(N)c12,6.4% (active)
19,Cc1ccccc1Nc1nnc(SCC(=O)c2cc3ccccc3o2)s1,7.93% (active)
20,Cc1c[nH]c2cccc(-c3ccc(Cl)cc3)c12,2.81% (inactive)
21,COc1ccc(-n2c(SCC(=O)Nc3ccc4c(c3)OCCO4)nnc2-c2ccc(Cl)cc2)cc1,-1.21% (inactive)
22,CC1=C(C)CC(C(=O)NC(C)CCc2ccccc2)C(C(=O)O)C1 (configuration not stated),-2.02% (inactive)
23,O=C(NCc1ccccc1)[C@@H]1CCCN1C(=O)[C@H]1CCCN1C(=O)c1cccc(Cl)c1,-0.09% (inactive)

row,SMILES,activation
1,Cc1ccc(C)c(NC(=O)C(OC(=O)c2ccc(C)s2)c2ccccc2)c1 (configuration not stated),5.84% (active)
2,N#Cc1ccc(OCCCN2CCC(C(O)(c3ccccc3)c3ccccc3)CC2)c(F)c1,-0.43% (inactive)
3,C[C@@H](NC(=O)c1ccccc1OCC(=O)Nc1ccc(I)cc1)C(=O)N(C)Cc1ccccc1,-0.3% (inactive)
4,Cc1ccc(-n2c(SCC(=O)Nc3cccc4ccccc34)nnc2-c2ccco2)cc1,-2.24% (inactive)
5,COCCCNC(=O)C[C@H]1C[C@@]2(C(=O)OC)C(=C[C@H](C(C)(C)C)O[C@@H]2C)N(Cc2ccc(Cl)cc2Cl)C1=O,0.08% (inactive)
6,Cc1cccc(NC(=O)c2cccc(C(=O)Nc3cccc(C)c3C)n2)c1C,0.52% (inactive)
7,Cc1cc(C(F)(F)F)c(C#N)c(SCC(=O)NC2CC2)n1,-2.02% (inactive)
8,Cc1ccccc1Nc1nc(N)nc(CSc2ccccc2)n1,6.93% (active)
9,Cc1ccc(OCc2nnc(SC3CCc4ccccc4C3=O)n2C)cc1 (configuration not stated),1.15% (inactive)
10,CS(=O)(=O)N(CC(=O)Nc1ccc(F)cc1F)c1cccc([N+](=O)[O-])c1,-0.66% (inactive)
11,CC(C)CNS(=O)(=O)CC1NCCc2ccccc21 (configuration not stated),-2.97% (inactive)
12,CC1(C)OC(=O)C2=C(CC(CCc3ccccc3)OC2c2ccc(Cl)cc2)O1 (configuration not stated),-1.84% (inactive)
13,O=C(NN=Cc1ccco1)C(=O)Nc1ccc(Cl)c([N+](=O)[O-])c1,-1.72% (inactive)
14,O=C(/C=C/c1cnc2ccccc2n1)NC1CCCCCC1,8.85% (active)
15,COc1cccc(NC(=O)CN(C)C(=O)CSC(=S)N2CCCC2)c1,0.17% (inactive)
16,Cn1c(NC(=O)c2ccccc2)nc2ccccc21,14.3% (active)
17,CCCCN(CC)C(=O)c1ccccc1Oc1ccccc1,-2.5% (inactive)
18,Cc1cc(C)nc(Nc2n[nH]c(-c3ccccc3N)n2)n1,8.9% (active)
19,CC1=NCCN1S(=O)(=O)c1ccc(Br)c(C)c1,-1.01% (inactive)
20,S=C(Nc1ccccc1)Nc1ccc2ccccc2c1,6.41% (active)
21,CC(=O)n1c(C=Nc2ccccc2)c(O)c2ccccc21,7.8% (active)
22,COC(=O)C(C(=O)OC)c1ccccc1NS(=O)(=O)c1cccc2ccccc12,-1.63% (inactive)
23,Cn1c(=NC(=O)C2CC2)sc2cc(F)cc(F)c21,7.5% (active)

row,SMILES,activation
1,O=C(N/N=C/c1ccc(OCC2COCCO2)cc1)c1ccc(Br)cc1 (configuration not stated),-1.26% (inactive)
2,O=C(Nc1cccc(F)c1)c1coc(=O)c(Br)c1,0.1% (inactive)
3,CN(C)CC(=O)N[C@@H]1C[C@@H]2O[C@H](CO)CC[C@@H]2O[C@@H]1CCc1ccc(C#Cc2ccccc2)cc1,-2.47% (inactive)
4,COc1ccc(C(=O)C[n+]2ccc(C)cc2)cc1,6.64% (active)
5,CCc1ccc(C2=CC(=O)CC(C)(C)C2=O)cc1,1.24% (inactive)
6,Cc1ccccc1C(=O)Nc1ccccc1Sc1ccccc1,-0.9% (inactive)
7,COc1ccc(C(=O)NCCSc2ccccc2C)cc1,5.88% (active)
8,CN1C(=O)C(Br)(Br)CC1c1cccnc1 (configuration not stated),0.36% (inactive)
9,CCCN1C(=O)c2[nH]nc(-c3ccccc3)c2C1c1ccccc1 (configuration not stated),-1.32% (inactive)
10,Cc1cc(C)nc(NC(=S)N2CCN(c3ccc(C(F)(F)F)cn3)CC2)c1,-1.92% (inactive)
11,Cc1ccc(NC(=O)Nc2cc(C)nn2-c2ccccc2)cc1,-0.41% (inactive)
12,O=C(CCCOc1ccccc1)Nc1cccc(C(=O)O)c1,-0.3% (inactive)
13,Cc1ccc2nc(NC(=O)C3CSC4(C)CCC(=O)N34)sc2c1 (configuration not stated),-0.71% (inactive)
14,CC(C)(C)c1ccc(S(=O)(=O)NCC2CCN(C(=O)C(=O)c3cc4ccccc4o3)CC2)cc1,-1.1% (inactive)
15,Cc1c(Cl)cccc1NC(=O)NCc1ccc(C)n1C,6.25% (active)
16,CC[C@H](NC(=O)[C@H](Cc1ccccc1)NC(=O)[C@H]1O[C@@H](n2cnc3c(=O)[nH]c(N)nc32)[C@H](O)[C@@H]1O)c1ccccc1,-0.3% (inactive)
17,COc1ccc(N2CCN(C(=O)CNC(=O)c3ccc(C(C)(C)C)cc3)CC2)cc1,-2.42% (inactive)
18,CC(=O)N1C[C@@H](CO)[C@@H](N(C)C(=O)C(C)(C)C)C[C@H]1c1ccccc1Br,-0.9% (inactive)
19,Cc1ccc(S(=O)(=O)N(C)C)cc1NC(=O)C(C)OC(=O)c1ccc2ccccc2n1 (configuration not stated),0.62% (inactive)
20,O=C(c1ccccc1)c1ccc(-c2ccccc2C(=O)NC2CCCCN(Cc3ccc(Cl)cc3)C2=O)cc1 (configuration not stated),-0.91% (inactive)
21,Cc1cc(OC(=O)c2ccccc2Cl)ccc1N1C(=O)CCC1=O,-1.68% (inactive)
22,CCOC(=O)c1cc2c(nc1NC(=S)Nc1ccccc1)CC(C)(CC)OC2 (configuration not stated),-0.86% (inactive)
23,Cc1ccc(C(=O)N(Cc2ccccn2)CC2CCCO2)cc1 (configuration not stated),-1.39% (inactive)

row,SMILES,activation
1,COc1ccccc1Cc1c(-c2ccc(Cl)cc2)nc2c3ccccc3ccn12,2.15% (inactive)
2,COc1cccc(CSc2nnc(-c3cccnc3)n2Cc2ccccc2)c1,-1.85% (inactive)
3,CC(C)(C)NC(=O)C(c1cccnc1)N(C(=O)c1cnco1)c1ccc(C(C)(C)C)cc1 (configuration not stated),-2.31% (inactive)
4,CC(OC(=O)Cc1ccc(F)cc1)C(=O)N1CCc2ccccc21 (configuration not stated),-0.21% (inactive)
5,Cc1sc(NC(=O)c2ccc3ncsc3c2)c(C(N)=O)c1C,3.79% (inactive)
6,COc1ccccc1C(=O)CSc1nnc(-c2ccccn2)n1-c1ccccc1,-3.35% (inactive)
7,COc1cc(C(O)c2nc3ccccc3n2C)cc(OC)c1OC (configuration not stated),-1.25% (inactive)
8,O=C(NCCc1ccccc1)Oc1ccc(Cl)cc1,2.6% (inactive)
9,COC(=O)[C@]12C[C@H](CC(=O)NCc3ccccc3)C(=O)N(Cc3ccccc3)C1=C[C@H](COCc1ccccc1)O[C@@H]2C,-1.28% (inactive)
10,O=C(CN1CCCCC1)NC(=O)Nc1ccccc1F,7.05% (active)
11,Cc1cc2c(nc1C)CCCN2C,1.19% (inactive)
12,O=C(C1CCCN1S(=O)(=O)c1ccccc1)N1CCc2ccccc2C1 (configuration not stated),-0.91% (inactive)
13,COc1cccc(Cn2cc(COC(=O)Nc3ccc(F)cc3)nn2)c1,-2.13% (inactive)
14,COc1ccccc1C1=Nc2cccc3cccc(c23)N1,-1.59% (inactive)
15,CCOc1ccc(NC(=O)C2CCCN(C(=O)Nc3ccccc3)C2)cc1 (configuration not stated),-0.89% (inactive)
16,Cc1ccc(O)c(NC(=O)c2cc(-c3ccco3)on2)c1,0.32% (inactive)
17,CCOc1ccc(N(CC(=O)Nc2c(C)n(C)n(-c3ccccc3)c2=O)S(=O)(=O)c2ccc(Cl)s2)cc1,-1% (inactive)
18,C=CCOC/C=C/C#CCN(CC=C)Cc1ccc(OC)cc1OC,-3.48% (inactive)
19,COC(=O)C1=NN(c2ccccc2)C2C(=O)N(c3ccccc3OC)C(=O)C12 (configuration not stated),9.57% (active)
20,O=C(NC(=O)c1ccccc1)Nc1ccccc1O,12.2% (active)
21,CCCC1CCC2(CCCN2CCOC(=O)NCc2ccccc2)CC1 (configuration not stated),-0.18% (inactive)
22,Nn1c(SCC(=O)N2c3ccccc3Sc3ccccc32)nnc1-c1n[nH]c2c1CCC2,-2.66% (inactive)
23,O=S1(=O)c2c(NCc3ccco3)cccc2Oc2ccccc2CN1Cc1cn(Cc2cccc(C(F)(F)F)c2)nn1,-2.46% (inactive)

# — PubChem BioAssay AID652067 (The Scripps Research Institute Molecular Screening Center, 2013)
